According to ChEMBL document CHEMBL4513216, “Probing the Open Global Health Chemical Diversity Library for Multistage-Active Starting Points for Next-Generation Antimalarials” (ACS Infect Dis, 2020):
The campaign covered roughly 68,000 compounds. About 2,700 (4%) showed an effect of 50% or more. The entries come from a sample that favours strong results as a whole.

Each compound was assayed on Plasmodium berghei (assay: Screen against P. berghei liver stage (PbLuc), transformed with Luciferase, at 2uM). Details: tested at 2 uM.
Type: functional, HepG2
In the case of `COC(=O)CSc1nnc(CCNC(=O)OC(C)(C)C)o1`, the INHIBITION was 25.59%.
`CS(=O)(=O)NCCCNC(=O)c1cccnc1O` showed an INHIBITION of -55.03%.
Compound `C=C(C)COc1ccccc1C(=O)N(C)C(C)c1c(C)n[nH]c1C` (stereo not given) has an INHIBITION of 29.81%.
`CC(=O)N1CCC2(CC1)CCN(S(=O)(=O)c1ccccc1)C2` gave an INHIBITION of 27.65%.
With `COc1ccccc1C(CNC(=O)NCc1cc[nH]n1)N1CCCC1` (stereo not given) the INHIBITION was -10.44%.
Compound `CC(CNC(=O)N1CCN(c2ncccn2)CC1)Cc1cccs1` (stereo not given) has an INHIBITION of 5.82%.
With `Cn1cc(N2C[C@@H]3CN(S(=O)(=O)C4CC4)C[C@@H]3C2=O)cn1` the INHIBITION was 63.23%.
With `CCCS(=O)(=O)N1CCOC2(CCCN(c3ccccn3)C2)C1` (stereo not given) the INHIBITION was 2.39%.
In the case of `Nc1nc2c(c(N3CCCC(OCc4ccccn4)C3)n1)CCNCC2` (stereo not given), the INHIBITION was -24.7%.
Work on `CCS(=O)(=O)CCCN1CCSCC1c1ccc(Cl)cc1` (stereo not given) yielded an INHIBITION of 52.98%.
For `OCc1n[nH]c(-c2ccc(F)cc2)n1`, the INHIBITION was 27.8%.
In the case of `Cc1ccc(NC(=O)CN2CCOCC2)c(F)c1`, the INHIBITION was -1.29%.
`Cc1nc2[nH]cnc(NCCN3CCOCC3)c-2n1` showed an INHIBITION of -7.81%.
With `CC(C)c1nc2n(n1)CC(NCc1nnc(C3CC3)o1)CC2` (stereo not given) the INHIBITION was -30.61%.
Compound `O=C(CC1=CCCCC1)N1CCC(Cn2cc(CCO)nn2)CC1` has an INHIBITION of -8.21%.
For `CC(C)=CCCC(C)CN1CCC(n2cc(CO)nn2)CC1` (stereo not given), the INHIBITION was 55.66%.
Work on `CN(C)CC1CN(c2ccc(C#N)cn2)CCO1` (stereo not given) yielded an INHIBITION of 54.85%.
`Cc1nc2ccccn2c1CN(Cc1cccnc1)CC1CCCO1` (stereo not given) showed an INHIBITION of 41.76%.
`COCc1ccccc1C(=O)N1CCCC1Cn1nc(C)cc1C` (stereo not given) was tested, and the INHIBITION was -63.06%.
`Cc1noc([C@H]2C[C@H]3OCC[C@H]3N(C3CCC3)C2)n1` gave an INHIBITION of 44.94%.
Work on `CCCN1CCN(C(=O)Cc2cccnc2)[C@H]2CS(=O)(=O)C[C@H]21` yielded an INHIBITION of 23.19%.
With `Cc1cnn(CC(=O)NCC2CCN(c3cc(Cl)ccc3C)C2)c1` (stereo not given) the INHIBITION was 80.06%.
Compound `O=C1NCCCCC1NC(=O)N1CCCc2ccccc21` (stereo not given) has an INHIBITION of 12.66%.
Work on `CC(C)(C)c1cnc(CN2CCC(CN3CCOCC3)CC2)o1` yielded an INHIBITION of -10.87%.
`CN1C(=O)C2(CCN(CC3CCC3)C2)c2ccccc21` (stereo not given) gave an INHIBITION of 19.05%.
`COC(=O)CNC(=O)C12CCC(=O)N1c1cc(Cl)ccc1S2` (stereo not given) was tested, and the INHIBITION was 48.21%.
Compound `COCc1ccccc1NC(=O)[C@@H]1CCCN1C(=O)c1ccco1` has an INHIBITION of 1.86%.
`CN(C)CCNC(=O)c1ccc(S(=O)(=O)N[C@@H]2CCNC2)cc1` gave an INHIBITION of 8.31%.
For `COCCN1CCC2(CC1)CN(C(=O)c1ccco1)CCO2`, the INHIBITION was 45.22%.
With `CCOCC1CN(C(=O)Cc2ccsc2)Cc2ccnn2C1` (stereo not given) the INHIBITION was 21.77%.
In the case of `COc1ccc(Cc2nnc3n2N=C(C(C)(C)C)CS3)cc1`, the INHIBITION was -13.89%.
Work on `Cn1ncc2c1NC(=O)CC2c1ccccc1Cl` (stereo not given) yielded an INHIBITION of 33.16%.
`CC(=O)N1CCC2(CC1)[C@@H]1CN(Cc3cccnc3)C[C@@H]1C(=O)N2C` showed an INHIBITION of 35.89%.
`c1ccc(Sc2ccc3c(c2)OCO3)c(CNC2=NCCN2)c1` was tested, and the INHIBITION was 33.59%.
With `CCN(C)Cc1cccc(CNC(=O)CSCc2ccncc2)c1` the INHIBITION was -56.58%.
With `O=C(c1ccncc1)N1CCC(Oc2cccc(C(F)(F)F)c2)CC1` the INHIBITION was 26.74%.
`Cc1ccsc1CNCc1c(C(C)C)nn(C)c1N1CCOCC1` was tested, and the INHIBITION was -28.5%.
For `CC(C)C(=O)N1CCCC1C(=O)Nc1cc(C(F)(F)F)ccc1F` (stereo not given), the INHIBITION was 13.92%.
`Cc1cnc(CN(Cc2cccc(O)c2)CC2CC2)cn1` showed an INHIBITION of -14.45%.
In the case of `CCc1nc(CN2CCCN(c3ncnc4ccccc34)CC2)no1`, the INHIBITION was -50.34%.
With `CCOCc1nc2c(c(NCCNC(C)=O)n1)CCN(C(C)=O)CC2` the INHIBITION was 18.28%.
`CCn1cnnc1CNC(=O)c1cc(Cl)ccc1F` was tested, and the INHIBITION was 54.99%.
`CC(=O)N1CCC(NC(=O)c2cc(Cl)ccc2-n2cnnn2)CC1` showed an INHIBITION of 53.19%.
`CNC(=O)c1cccnc1NCc1ccc(Cn2cccn2)cc1` gave an INHIBITION of -6.29%.
With `CCN(C)C(=O)c1cc(-c2cn(C(C)C)cn2)n2ccccc12` the INHIBITION was 73.98%.
For `c1ccc(OCc2n[nH]c3c2CN(Cc2cccs2)C3)nc1`, the INHIBITION was 29.45%.
`CC(C)CNC(=O)c1c(-n2cnnn2)sc2c1CCCC2` was tested, and the INHIBITION was 15.93%.
`CN1CCCCC1Cc1nc2c(cc1C(N)=O)CCC2` (stereo not given) was tested, and the INHIBITION was 62.39%.
`Cc1nc(CN2CCCC(N(C)c3ccc(C#N)cn3)C2)no1` (stereo not given) gave an INHIBITION of -14.71%.
`N#Cc1cccc(CN2Cc3nccn3CC(CN3CCCC3)C2)c1` (stereo not given) was tested, and the INHIBITION was 32.04%.
`CCC(NC1Cc2ccccc2C1)c1ccc(S(C)(=O)=O)cc1` (stereo not given) gave an INHIBITION of 10.02%.
For `CC(NC(=O)CCn1cccn1)c1ccc2c(c1)OCCO2` (stereo not given), the INHIBITION was -17.31%.
`CN(Cc1ccc(Cl)cc1)S(=O)(=O)N(C)Cc1cnn(C)c1` showed an INHIBITION of -2.86%.
`CCCC(C)NC(=O)CCN1C(=O)CCc2cc(F)ccc21` (stereo not given) showed an INHIBITION of 6.92%.
Compound `c1ccc(-c2noc(CN3CCOC(Cn4cccn4)C3)n2)nc1` (stereo not given) has an INHIBITION of 23.71%.
Work on `CC(C)C1CN(C(=O)c2cc(=O)[nH]c(=O)[nH]2)CCCN1CC1CC1` (stereo not given) yielded an INHIBITION of -15.77%.
`Cc1nnsc1CN(C)Cc1ccc(C(=O)Nc2sccc2C#N)cc1` was tested, and the INHIBITION was 67.28%.
Compound `N#Cc1cccnc1N1CCN(C(=O)c2cccs2)CC1` has an INHIBITION of 23.76%.
`CC1CCCN(C(=O)CNC(=O)c2ccoc2)C1` (stereo not given) gave an INHIBITION of -13.92%.
For `CNC(=O)c1n[nH]c2c1C(c1cccc3c1OC(C)(C)C3)CC(=O)N2` (stereo not given), the INHIBITION was 48.21%.
Compound `Fc1ccc2[nH]c(C3CCCN3Cc3c[nH]cn3)nc2c1` (stereo not given) has an INHIBITION of 19.59%.
`OC1CCN(Cc2c(-c3ccco3)[nH]c3ncccc23)CC1` gave an INHIBITION of 8.09%.
`N#Cc1ccc(C(=O)N2CC[C@H]3[C@@H]2CCC(=O)N3c2cccnc2)cc1` was tested, and the INHIBITION was -11.44%.
`Cc1nc(C)n(CC2CCCN(Cc3nnc(-c4ccco4)o3)C2)n1` (stereo not given) showed an INHIBITION of 22.51%.
For `CC(=O)NCCC1CCCCN1S(=O)(=O)c1ccc2ccccc2c1` (stereo not given), the INHIBITION was 29.89%.
Work on `CS(=O)(=O)c1ccc(CC(=O)N2CCN3CCNC(=O)C3C2)cc1` (stereo not given) yielded an INHIBITION of 83.83%.
`O=C1NCC2(CCCN(C(=O)c3ccc4c(c3)CCCO4)CC2)O1` (stereo not given) showed an INHIBITION of 26.74%.
Compound `CCC(CNC(=O)Cc1c(C)noc1C)N1CCCC1` (stereo not given) has an INHIBITION of -15.63%.
Compound `Cc1cc(N2CCCC2c2cc(Nc3cnccn3)nc(C)n2)ncn1` (stereo not given) has an INHIBITION of 43.23%.
`COc1ccc(N2CCN(CC[C@H](O)c3ccccc3)CC2=O)cc1` was tested, and the INHIBITION was 17.28%.
`Cc1nn(C)cc1C1=NS(=O)(=O)N(C)C(C(=O)Nc2ccc(Br)cc2)=C1` was tested, and the INHIBITION was 22.84%.
`O=C(N[C@@H]1CCN(Cc2cc3ccccc3s2)C[C@H]1O)c1cccnc1` gave an INHIBITION of 60.35%.
Work on `Cc1nccn1C1CCCN(C(=O)c2cccc(S(C)(=O)=O)c2)C1` (stereo not given) yielded an INHIBITION of 5.72%.
`CC1CCN(C(=O)c2cc(NC(=O)c3ccccc3)n(C)n2)CC1` showed an INHIBITION of -57.06%.
Compound `CCCC(C)NCc1cnc(-c2cccc(C)c2)nc1` (stereo not given) has an INHIBITION of 56.47%.
`O=C(CN1CCCC(c2noc(C3CC3)n2)C1)N1CCCC1` (stereo not given) gave an INHIBITION of 19.45%.
`Cc1cn(CC(=O)NC2CCC3(CC2)OCCO3)c2ccccc12` was tested, and the INHIBITION was 70.17%.
`CC(C)c1n[nH]c(C(=O)Nc2cc[nH]n2)c1Br` gave an INHIBITION of 11.18%.
For `CCC(=O)c1cccc(S(=O)(=O)NC(C)C#N)c1` (stereo not given), the INHIBITION was 31.51%.
For `Cc1nc2ccc(Cl)cn2c1CN1CCN(S(=O)(=O)N2CCCC2)CC1`, the INHIBITION was -21.9%.
`CCN(CC)C[C@H]1CN2CC[C@H]1C[C@@H]2CNC(=O)c1ccco1` showed an INHIBITION of 31.07%.
`c1cncc(OCC2CN(Cc3ccsc3)Cc3nccn3C2)c1` (stereo not given) was tested, and the INHIBITION was 45.82%.
For `CC(=O)N1CCc2ccc(NC(=O)c3cn(C)nn3)cc2C1`, the INHIBITION was 29.65%.
`NC(=O)c1cc2c(nc1N)CCN(C(=O)C1CCCCC1)C2` gave an INHIBITION of 6.97%.
`Cc1cnc(N2CCC3(CCN(CC4CCCC4)C3=O)CC2)nc1` gave an INHIBITION of 45.28%.
Compound `CC(C)NC(=O)[C@H]1C[C@@H]2[C@@H](C1)OCCN2Cc1cccs1` has an INHIBITION of 29.43%.
In the case of `CC(C)(C)c1noc(CCCC(=O)N2CCNC(=O)C2)n1`, the INHIBITION was -31.79%.
Work on `CCc1c(C)nc2cc(-c3nccn3C)nn2c1N1CCCC(CO)C1` (stereo not given) yielded an INHIBITION of -40.66%.
In the case of `COc1cc(CNC(C)c2cccc(Cl)c2)cc(OC)c1OC` (stereo not given), the INHIBITION was 27.88%.
In the case of `Cc1cccc(-n2cc(C(=O)N3CCCC(n4cccn4)C3)nn2)c1` (stereo not given), the INHIBITION was 58.53%.
`CC(C)c1nc2c(n1C)CCN(CCS(=O)(=O)c1ccccc1)C2` gave an INHIBITION of 18.35%.
`CC(NC(=O)N1CCCN(CC(F)F)CC1)c1ccco1` (stereo not given) showed an INHIBITION of 1.06%.
In the case of `Cc1cccc(NC(=O)CNC(=O)c2ccccc2F)c1`, the INHIBITION was 53.99%.
`CCn1cnnc1C1CCN(C(=O)c2cc(OC)ccc2OC)CC1` gave an INHIBITION of -33.61%.
With `O=C(CCCc1nnc(-c2ccccc2)o1)N1CCN(C2CC2)CC1` the INHIBITION was 21.64%.
`COCc1ncc(CN2CC[C@@](O)(COC)C(C)(C)C2)cn1` showed an INHIBITION of -20.75%.
For `NC(=O)CCn1cc(CNCCCc2ccccc2O)c2ccccc21`, the INHIBITION was 57.34%.
In the case of `Cc1ccc2[nH]c(CN(C)c3cc(CCN)nc(C)n3)nc2c1`, the INHIBITION was -56.42%.
Compound `COC(=O)C1CCCN1C(=O)c1ccc(Br)cc1F` (stereo not given) has an INHIBITION of 61.96%.
In the case of `N#Cc1cccc(CN2CCC3(CC(C(=O)NCC4CC4)=NO3)C2)c1` (stereo not given), the INHIBITION was 7.35%.
`c1cnc(NC[C@@H]2CCC[C@@H]3CN(Cc4csnn4)C[C@@H]32)nc1` was tested, and the INHIBITION was 55.7%.
With `Cc1ncsc1COC(=O)c1cccc2c1OCCO2` the INHIBITION was 38.1%.
In the case of `O=C(COCC1CC1)N1CCCC(n2ccnc2)C1` (stereo not given), the INHIBITION was 67.53%.
For `CCN1CC(COc2ccccc2)Oc2ncccc2S1(=O)=O` (stereo not given), the INHIBITION was 55.73%.
`CN1CCN(CCn2cnc3c(F)cccc3c2=O)CC1` showed an INHIBITION of 30.42%.
